Source: PubChem BioAssay
In the library only some 9% were active in any assay of this set; here they are far more common.
Luc counter = Kinase-Glo luciferase inhibition (counter-screen). Potency, µM (doses to about 38.3 µM), for inactives: at the highest dose activity change, negative = inhibition, hits mostly inhibitors. hit rate 0.28% among 200,000. Kinase-Glo luciferase, ATP luminescence, 8 min; further: on the % scale 0 is the no-effect control and ±100 the full control effect; nearly all actives have a fitted effect of over 60% in size
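Recombinant Kinase-Glo luciferase, 10 uM ATP (linear range), luciferin; imidazole pH 7.2 / KCl / MgCl2 / Tween / BSA buffer; 8 min RT; luminescence.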
HTT ATP protect = cytoprotection in Huntington HTT-Q103 PC12 cell model; PC12 HTT-Q103 induced, cytoprotection, ATP luminescence, 40 h; Potency, µM (series often up to 56.4 µM), for the others: cytoprotection (ATP increase), hits mostly activators; hit rate 0.14% among 230,000; AID 1471; further: % of control where 0% means no effect; nearly all actives have a fitted effect of over 45% in size
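Quantitative HTS on tebufenozide-induced (100 nM) PC12 cells expressing HTTQ103 exon 1–GFP; compounds tested as a concentration series; survival measured via cellular ATP.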
HttQ103 aggreg = mutant huntingtin aggregation inhibition; PC12 HttQ103-GFP aggregates, Acumen cytometry, 40 h; Potency, µM (top dose mostly 46.1 µM), for the others: at the top dose activity change, negative = inhibition, most hits filed as inhibitors; hit rate 1.1% among 220,000; AID 1688; further: on the % scale 0 is the no-effect control and ±100 the full control effect; nearly all actives have a fitted effect of over 60% in size
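Inducible Q103 Huntingtin exon 1–GFP PC12 line, 1500 cells/well in phenol red free DMEM with 5% equine and 5% calf serum. Tebufenozide 100 nM induced expression; compounds titrated; aggregates quantified by cytometry.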
Lamin A splicing = modulators of lamin A splicing; HeLa LMNA splicing GFP/RFP minigene ratio, 48 h; Potency, µM (titrated, usually from 46.1 µM), without a hit: top-dose ratio change, negative = inhibition, actives largely listed as inhibitors; hit rate 0.01% among 200,000; AID 1487; active means well fitted inhibition curve with a large enough effect in the signal ratio, with a control signal flat, not every such curve was filed as active; inconclusive means small, poorly fitted or top-dose-only effect, or effect the other way, or a change in a side signal; the % refers to the signal ratio; further: on the % scale 0 is the no-effect control and ±100 the full control effect
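Read-out is the ratio of GFP to DsRed2 object intensity, acquired by 488 nm laser-scanning cytometry on HeLa lamin A-EGFP minigene reporter cells. Compound incubation 48 hrs at 37 °C in Opti-MEM with 2% FBS; DMSO 0.5% final.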
ALDH1A1 inh = ALDH1A1 (human) enzyme inhibition. P00352. Purified ALDH1A1, NADH fluorescence, propionaldehyde substrate. Potency, µM (titrated, usually from 75.3 µM), for the others: at the highest dose activity, negative = inhibition, hits mostly inhibitors. hit rate 7.3% among 220,000. AID 1030; active means well fitted inhibition curve with a large enough effect, not every such curve was filed as active; inconclusive means small, poorly fitted or top-dose-only effect, or another doubt; inactive means no such curve, though single readings can be large or run the other way;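 further: plate controls were no enzyme wells and a reference inhibitor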
Target sequence (P00352 whole entry, looked up): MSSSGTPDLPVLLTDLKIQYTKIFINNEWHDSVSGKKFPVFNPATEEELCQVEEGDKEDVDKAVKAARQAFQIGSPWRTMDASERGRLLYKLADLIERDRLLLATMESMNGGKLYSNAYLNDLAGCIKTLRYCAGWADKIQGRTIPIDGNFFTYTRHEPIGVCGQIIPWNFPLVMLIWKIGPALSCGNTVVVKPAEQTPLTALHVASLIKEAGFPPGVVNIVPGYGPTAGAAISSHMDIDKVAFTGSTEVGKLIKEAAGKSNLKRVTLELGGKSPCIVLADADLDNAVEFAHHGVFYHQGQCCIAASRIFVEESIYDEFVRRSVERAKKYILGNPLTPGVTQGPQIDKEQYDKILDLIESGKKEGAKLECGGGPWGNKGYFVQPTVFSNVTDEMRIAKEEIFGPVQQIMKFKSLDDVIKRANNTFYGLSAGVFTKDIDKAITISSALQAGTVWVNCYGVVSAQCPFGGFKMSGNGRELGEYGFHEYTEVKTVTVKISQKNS
HPGD block = inhibitors of human 15-hydroxyprostaglandin dehydrogenase (HPGD); hit rate 4.3% among 150,000; purified HPGD, NADH fluorescence kinetic, PGE2 substrate; AID 894; P15428; Potency, µM, for inactives: at the highest dose activity change, negative = inhibition, hits mostly inhibitors; active means well fitted inhibition curve with a large enough effect, not every such curve was filed as active; inconclusive means small, poorly fitted or top-dose-only effect, or another doubt; inactive means no such curve, though single readings can be large or run the other way; further: on the % scale 0 is the no-effect control and ±100 the full control effect
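NADH formation kinetics: reaction with 30 uM PGE2 and 1 mM NAD+ (final), 20 nM enzyme, Tris-HCl pH 8 with Tween 20, after 15 min compound preincubation at room temperature. Fluorescence change, last versus first of five reads.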
An asterisk follows results filed as active; ? = inconclusive; . = not tested or not shown; [ ] = remark or other dose. Unless noted, the call rests on the fitted dose curve; in most records, active means well fitted curve in the direction sought with a large enough effect; inconclusive means small, poorly fitted or top-dose-only effect, or another doubt; inactive means no such curve, though single readings can be large; an effect the other way counts as inactive or inconclusive. Potency means the concentration at half of the fitted maximal effect.

SMILES	Luc counter	HTT ATP protect	HttQ103 aggreg	Lamin A splicing	ALDH1A1 inh	HPGD block
Cc1ccc2c(c1)sc(=NC(=O)C1CC1)n2C	.	-9%[10 µM]	-5%[9.22 µM]	.	.	.
S=c1[nH]nc(CCc2ccccc2)n1-c1ccc(Cl)cc1	-1%	9%[10 µM]	13%	9%[46 µM]	?	.
O=C(CSc1cc([N+](=O)[O-])cc(S(=O)(=O)Cc2ccccc2)c1)NC1CC1	-3%	.	-4%	7%	25µM*	22µM*
O=C(NCc1ccco1)c1ccc(N2CCCC2=O)cc1	-3%	-27%	21%	?	-5%	25µM*
CCNS(=O)(=O)c1ccc(CCC(=O)O)cc1	-2%	.	9%	-11%[46 µM]	22%	.
CCCCC(=O)N1CCCC(c2nc3c(nnn3Cc3cc(C)ccc3C)c(=O)[nH]2)C1 (configuration not stated)	-4%	12%[10 µM]	13%	5%	?	2.2µM*
CCOc1ccc(OCC)c(NC(=O)C2CCN(S(=O)(=O)c3ccc4c(c3)CC(C)N4C(C)=O)CC2)c1 (configuration not stated)	.	.	.	23%[46 µM]	.	.
CN(c1ccccc1)S(=O)(=O)c1ccc(NC(=S)NC(=O)c2ccccc2)cc1	-2%	3%	?	?	10µM*	-20%
NC(=O)COC(=O)c1ccccc1SCC(=O)NC1CCCCCC1	3%	-31%	7%	-1%[9.22 µM]	28µM*	.
CSc1nc2nc3c(cc2c(=O)n1-c1ccccc1)COC(C)(C)C3	0%	.	.	20%[46 µM]	14µM*	.
O=C(OCC(=O)N1CCc2ccccc21)c1ccccc1	-5%	-2%[10 µM]	3%	-10%	2%	-10%
COc1ccccc1CC(NC(C)=O)C(=O)NC1CCN(c2nnnn2-c2ccccc2)CC1 (configuration not stated)	0%	-2%[10 µM]	-11%	-4%	5.6µM*	-12%
O=C(Nc1ccccc1Br)C(=O)N1CCCC1	-5%	21%[10 µM]	-8%	-6%	2%	-1%
COc1ccc(O)c(/C=N/NC(=O)c2ccc(CSc3nc(C)cc(C)n3)cc2)c1	0%	-10%[10 µM]	5.6µM*	?	?	-9%
COc1ccc(-n2c(-c3cccc(C)c3[N+](=O)[O-])n[nH]c2=S)cc1	1%	-9%	6%	-2%	?	35µM*
COc1ccc(-c2cc(-c3ccccc3)nc(SCC(=O)Nc3ncc(C)s3)c2C#N)cc1	-2%	-5%[10 µM]	14%	-13%	?	?
O=C(CSc1ccc2c(c1)OCCO2)NCCc1ccc(Cl)cc1Cl	.	-10%[10 µM]	0%	?	-9%	.
N#CC1=C2SCC(O)(c3ccccc3)N2C(=O)CC1c1ccccc1 (configuration not stated)	1%	-57%	?	?	?	-3%
CC(=O)N1CCN(CC(=O)Nc2ccccc2Sc2ccc(Cl)cc2)CC1	4%	28%[1.9 µM]	-2%	?	?	7%
O=C(Nc1nc(=S)ss1)c1c(F)cccc1F	0%	-22%	-10%	4%	22µM*	?
CC(C)=C1C2C=CC1C1C(=O)N(c3ccc4c(c3)OCO4)C(=O)C21 (configuration not stated)	-2%	-2%[10 µM]	-2%	-3%	3.5µM*	-14%
Cc1ccc(C(NC(=O)N2CCCC2)C(Cl)Cl)cc1F (configuration not stated)	2%	-7%	-4%	-25%[46 µM]	11µM*	.
CCOC(=O)C1CCN(C(=O)c2cccc(NC(=O)C(CC)CC)c2)CC1	-2%	-12%	-2%	-12%	6%	5%
C=CCOc1ccc(C2C(C(=O)c3ccco3)=C(O)C(=O)N2c2nnc(C)s2)cc1 (configuration not stated)	-1%	10%[10 µM]	4%[9.22 µM]	.	?	.
COc1ccc(C(=O)NCC(=O)OCC(=O)c2ccc3c(c2)OCCO3)cc1	2%	-8%	2%[1.84 µM]	0%	7.9µM*	-13%
COCC(=O)n1nc(-c2ccc(C)cc2)nc1NCc1ccc(F)cc1	-3%	.	-9%	-20%[46 µM]	4%	.
COC(=O)c1cc(N2C(=O)C3C(C2=O)C2(C)C=CC3(C)O2)ccc1Cl (configuration not stated)	8%	3%[10 µM]	?	?	0.11µM*	2.8µM*
O=C(CCn1c(=S)oc2ccccc21)Nc1ccccc1F	0%	-49%	-11%	.	-8%	.
